In PubChem BioAssay (NCI) one finds growth data, which are given here for eight compounds.

Compounds without any hit were thinned out: in the full panel of roughly 83,000, 20% have a hit.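 Values shown are percent growth following 48 h exposure of cells in 96-well plates to a single concentration of compound; below 10 was considered active.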 A number with no mark means an inactive call. Activity calls are given as the source filed them.

Among the test systems are DU-145 prostate; MALME-3M melanoma; MDA-MB-231 breast; RXF 393 renal; SF-268 CNS; SF-295 CNS; SF-539 CNS; UACC-257 melanoma; M14 melanoma; HCT-15 colon; HT29 colon; SNB-75 CNS; SNB-19 CNS; U251 CNS; PC-3 prostate; UACC-62 melanoma; LOX IMVI melanoma; SK-MEL-28 melanoma.
What all share (assay): NCI-60 one-dose screen, 48 h (100 = growth as untreated, 0 = no growth, -100 = all killed)
What all share (details): 10 µM unless noted

Turning to `CCNC(=O)Oc1ccc(/C(=C(\C)c2ccc(Cl)cc2)c2ccc(OCCN(CC)CC)cc2)cc1`, the growth was 67.6% in the test with DU-145 prostate; -50.6% (active) in the test with MALME-3M melanoma; 44.3% in the test on MDA-MB-231 breast; 31.4% with RXF 393 renal; 51.7% with SF-268 CNS; 21.3% in the test with SF-295 CNS. Further, the growth in the test on SF-539 CNS was 58.2%; in the test on UACC-257 melanoma, -54.9% (active); in the test on M14 melanoma, -63.3% (active); with HCT-15 colon, 1.8% (active); with HT29 colon it was -23.2% (active); in the test on SNB-75 CNS it was 45.2%. Besides, the growth in the test with SNB-19 CNS is 59.2%; with U251 CNS, 21.1%; in the test with PC-3 prostate it was 31.4%; in the test with UACC-62 melanoma, -68.3% (active); with LOX IMVI melanoma, -59% (active); in the test on SK-MEL-28 melanoma, -62.3% (active).

Take `COc1ccc(C2C(C#N)=C(N)Oc3n[nH]c(-c4cccs4)c32)cc1I` (stereo not drawn): the growth was 107% with DU-145 prostate; 102% in the test on MALME-3M melanoma; 102% in the test with MDA-MB-231 breast; 93.9% in the test on RXF 393 renal; 91.2% in the test with SF-268 CNS; 94.4% in the test on SF-295 CNS. Moreover, the growth was 85.6% with SF-539 CNS; 89.4% in the test with UACC-257 melanoma; 90% in the test on M14 melanoma; 81.4% in the test with HCT-15 colon; 98.4% with HT29 colon; 77.9% with SNB-75 CNS. Also, the growth in the test with SNB-19 CNS is 87.1%; with U251 CNS, 90.6%; in the test with PC-3 prostate it was 85.8%; in the test with UACC-62 melanoma it was 79.1%; in the test on LOX IMVI melanoma it was 89%; in the test on SK-MEL-28 melanoma, 108%.

In the case of `COc1ccc(NC(=O)c2ccc(/C=C/C(=O)c3ncc[nH]3)cc2)cc1`, the growth in the test on DU-145 prostate is 34.1%; in the test on MALME-3M melanoma it was 95.1%; with MDA-MB-231 breast, 91.6%; with RXF 393 renal, 76.9%; in the test with SF-268 CNS it was 72.4%; in the test with SF-295 CNS, 88.4%. The growth in the test on SF-539 CNS is 64.1%; with UACC-257 melanoma, 97.8%; in the test on M14 melanoma, 87.3%; in the test with HCT-15 colon, 35.2%; in the test with HT29 colon it was 3.59% (active); with SNB-75 CNS, 75%. The growth was 56.1% in the test on SNB-19 CNS; 18.8% in the test with U251 CNS; 92.3% in the test on PC-3 prostate; 78.2% in the test with UACC-62 melanoma; 26.9% with LOX IMVI melanoma; 102% in the test with SK-MEL-28 melanoma.

Consider `Clc1ccc2c(NCCNc3nc(N4CCCCC4)nc4ccccc34)ccnc2c1`, for which the growth in the test with DU-145 prostate is 26.4%; with MALME-3M melanoma it was -79.8% (active); in the test with MDA-MB-231 breast, -85% (active); with RXF 393 renal it was -40.2% (active); with SF-268 CNS, 2.98% (active); in the test on SF-295 CNS, -81.3% (active). Also, the growth in the test with SF-539 CNS was -83.6% (active); in the test with UACC-257 melanoma, -70.2% (active); in the test on M14 melanoma, -79.7% (active); in the test on HCT-15 colon, -30.1% (active); in the test with HT29 colon, -28% (active); in the test on SNB-75 CNS it was -23.2% (active). Moreover, the growth with SNB-19 CNS is 13.2%; in the test on U251 CNS, -81.7% (active); in the test on PC-3 prostate it was 9.71% (active); with UACC-62 melanoma it was -90.7% (active); in the test with LOX IMVI melanoma it was -83.6% (active); with SK-MEL-28 melanoma it was -79.2% (active).

Consider `C/C1=C\CC[C@@]2(C)O[C@H]2[C@H]2OC(=O)C(CN3CCN(CC4C(=O)O[C@H]5[C@H]4CC/C(C)=C/CC[C@@]4(C)O[C@@H]54)CC3)[C@@H]2CC1` (stereo partly drawn), for which the growth with DU-145 prostate was 60.6%; in the test on MALME-3M melanoma, 101%; with MDA-MB-231 breast, 87.1%; in the test on RXF 393 renal, 94.6%; with SF-268 CNS, 104%; with SF-295 CNS it was 103%. The growth in the test on SF-539 CNS is 90.5%; in the test on UACC-257 melanoma, 83.5%; with M14 melanoma, 93.1%; in the test with HCT-15 colon it was 95%; in the test with HT29 colon it was 104%; in the test with SNB-75 CNS, 85.4%. Besides, the growth in the test on SNB-19 CNS is 99.2%; with U251 CNS it was 94%; with PC-3 prostate, 92%; in the test on LOX IMVI melanoma, 93.7%.

Take `COc1cc2c(cc1O)CC[C@@H]1[C@@H]2CC[C@]2(C)[C@@H](OCCCN(C)C)CC[C@@H]12`: the growth in the test on DU-145 prostate is -10.3% (active); with MALME-3M melanoma it was -76.1% (active); in the test with MDA-MB-231 breast it was -70.2% (active); in the test on RXF 393 renal, -88.3% (active); with SF-268 CNS it was -24.3% (active); in the test with SF-295 CNS, -79.8% (active). Moreover, the growth was -85% (active) in the test with SF-539 CNS; -77.4% (active) in the test with UACC-257 melanoma; -78.8% (active) in the test on M14 melanoma; -54.6% (active) with HCT-15 colon; -90.8% (active) in the test on HT29 colon; -65.4% (active) in the test on SNB-75 CNS. Further, the growth in the test with SNB-19 CNS is -20.6% (active); in the test with U251 CNS, -74.2% (active); in the test on PC-3 prostate it was -18.6% (active); with LOX IMVI melanoma, -91.5% (active).

As to `Cc1cc(N2CCCC2)nc(NC2CCCC(Nc3ccnc4cc(Cl)ccc34)C2)n1` (stereo not drawn), the growth in the test with DU-145 prostate is -21.8% (active); with MALME-3M melanoma it was -80.4% (active); in the test with MDA-MB-231 breast, -77% (active); in the test on RXF 393 renal, -84.5% (active); with SF-268 CNS, -36.7% (active); in the test on SF-295 CNS it was -80.8% (active). The growth in the test on SF-539 CNS is -92.5% (active); with UACC-257 melanoma, -84.3% (active); in the test on M14 melanoma, -83.6% (active); with HCT-15 colon, -52% (active); in the test with HT29 colon, -70% (active); in the test with SNB-75 CNS it was -68.6% (active). For the same compound, the growth in the test on SNB-19 CNS was -20.3% (active); with U251 CNS, -96.1% (active); in the test on PC-3 prostate, -58.1% (active); in the test with UACC-62 melanoma, -79.8% (active); in the test on LOX IMVI melanoma, -94.2% (active); in the test with SK-MEL-28 melanoma, -77.5% (active).

For the compound `COc1cccc2c1C(=O)c1c(O)c3c(c(O)c1C2=O)C[C@](O)(C(=O)CO)C[C@H]3O[C@@H]1C[C@@H](NC(=O)CCCN(C)C2(c3ccc(F)cc3)CC3CCC2C3)[C@H](O)[C@@H](C)O1` (stereo partly drawn), the growth with DU-145 prostate is -48.4% (active); with MALME-3M melanoma, -83.2% (active); in the test with MDA-MB-231 breast, -76.4% (active); in the test with RXF 393 renal it was -95.8% (active); with SF-268 CNS, -82.4% (active); in the test on SF-295 CNS, -92.9% (active). The growth is -81.6% (active) in the test on SF-539 CNS; -26.9% (active) in the test on UACC-257 melanoma; -86.8% (active) in the test with M14 melanoma; 3.39% (active) in the test with HCT-15 colon; -61.2% (active) in the test on HT29 colon; 30% in the test with SNB-75 CNS. The growth was -66% (active) in the test on SNB-19 CNS, -98% (active) in the test on U251 CNS, -76.7% (active) in the test with PC-3 prostate and -94.4% (active) in the test with LOX IMVI melanoma.
